Some test systems named below: SK-MEL-2 melanoma; EKVX NSCLC; SN12C renal; UO-31 renal; ACHN renal; CAKI-1 renal; A498 renal; CCRF-CEM leukemia; MOLT-4 leukemia; TK-10 renal.
Test in all cases: NCI-60 one-dose screen, 48 h (100 = growth as untreated, 0 = no growth, -100 = all killed)
What all share (conditions): 10 µM unless noted

Values joined by “and” are separate entries in the source; they are usually repeats but may differ in a detail not shown here. Identical values can stand only once. Compounds without any hit were thinned out: in the full panel of roughly 83,000, 20% have a hit.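 Results are percent growth after 48 hours of single-concentration exposure. 100 means growth as in untreated cells, lower positive values show inhibition; negative values down to -100 show cell death.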 Active and inactive are the calls of the source. How the source made its calls: active means growth percent below 10; inactive means the rest.

Take `CC1CC(O)CC(C)(C)C1.CC1CC(O)CC(C)(C)C1.CC1CC(O)CC(C)(C)C1.CC1CC(O)CC(C)(C)C1.[Ti]` (stereo not given): the growth in the test with SK-MEL-2 melanoma is 93.9% (inactive); in the test on EKVX NSCLC it was 93.6% (inactive); with SN12C renal it was 82% (inactive); in the test with UO-31 renal it was 79% (inactive); with ACHN renal, 111% (inactive); in the test on CAKI-1 renal, 94.9% (inactive). Further, the growth in the test on A498 renal was 106% (inactive); with CCRF-CEM leukemia, 112% (inactive); in the test on MOLT-4 leukemia, 98.8% (inactive).
With `O=C(O)Cc1cc(=O)[nH]n(-c2ccccc2)c1=O`, the growth with SK-MEL-2 melanoma was 116% (inactive); with EKVX NSCLC it was 96% (inactive); in the test on SN12C renal, 97.9% (inactive); in the test on UO-31 renal, 101% (inactive); in the test on TK-10 renal, 102% (inactive); in the test with ACHN renal, 105% (inactive). Further, the results for the growth in the test with CAKI-1 renal, in the test with CCRF-CEM leukemia and in the test on MOLT-4 leukemia were 83.5% (inactive), 112% (inactive) and 88.3% (inactive), respectively.
With `O=c1[nH]c(=O)n(C2OC(CO)C(O)C2O)cc1I` (stereo not given), the growth in the test on SK-MEL-2 melanoma is 124% (inactive); in the test with EKVX NSCLC, 100% (inactive) and 98.9% (inactive); in the test with SN12C renal, 94.8% (inactive) and 99% (inactive); in the test with UO-31 renal, 77.7% (inactive) and 87.1% (inactive); in the test with ACHN renal it was 111% (inactive) and 117% (inactive); with CAKI-1 renal, 95.9% (inactive) and 97.9% (inactive). Moreover, the growth is 97.5% (inactive) and 120% (inactive) in the test with A498 renal; 95.5% (inactive) with CCRF-CEM leukemia.
Regarding `CCOP(=O)(OCC)/C(C#N)=C/c1c(C)[nH]c2ccccc12`, the growth in the test with SK-MEL-2 melanoma was 99.2% (inactive); in the test with EKVX NSCLC it was 97.4% (inactive); in the test on SN12C renal, 92% (inactive); with UO-31 renal, 72.8% (inactive); in the test on ACHN renal it was 102% (inactive); with CAKI-1 renal, 51% (inactive). In addition, the growth in the test on A498 renal is 116% (inactive); in the test with CCRF-CEM leukemia it was 89.6% (inactive); in the test with MOLT-4 leukemia it was 97.9% (inactive).
`O=C(Nc1ccccc1)OCC(CN1CCCCC1)OC(=O)Nc1ccccc1` (stereo not given): the growth with SK-MEL-2 melanoma is 85.6% (inactive) and 108% (inactive); with EKVX NSCLC, 82.5% (inactive); in the test with SN12C renal it was 77.5% (inactive) and 94% (inactive); in the test with UO-31 renal it was 53.5% (inactive) and 66.7% (inactive); with ACHN renal, 72.9% (inactive) and 92.8% (inactive); in the test with CAKI-1 renal, 71.6% (inactive) and 86% (inactive). Besides, the growth was 79.5% (inactive) and 68.7% (inactive) in the test on A498 renal; 82.3% (inactive) in the test on CCRF-CEM leukemia; 64.8% (inactive) and 87.9% (inactive) with MOLT-4 leukemia.
As for `CCOC(=O)C1=C(C)NC(C)=C(C(=O)OCC)C1`, the growth was 109% (inactive) and 110% (inactive) in the test with SK-MEL-2 melanoma; 109% (inactive) with EKVX NSCLC; 94.7% (inactive) and 109% (inactive) in the test with SN12C renal; 98.9% (inactive) and 90.4% (inactive) in the test with UO-31 renal; 109% (inactive) and 105% (inactive) with ACHN renal; 113% (inactive) and 97.6% (inactive) in the test with CAKI-1 renal. In addition, the growth with A498 renal is 112% (inactive); in the test on CCRF-CEM leukemia, 86.9% (inactive) and 56% (inactive).
With `CCN(CC)CCNC(=O)c1ccc(NCN2C(=O)NC(c3ccccc3)(c3ccccc3)C2=O)cc1`, the growth with SK-MEL-2 melanoma is 106% (inactive) and 112% (inactive); in the test with EKVX NSCLC, 90.6% (inactive) and 95.3% (inactive); in the test on SN12C renal, 107% (inactive) and 105% (inactive); in the test with UO-31 renal it was 86.6% (inactive) and 67.1% (inactive); with ACHN renal, 107% (inactive) and 104% (inactive); with CAKI-1 renal, 90.5% (inactive) and 88.1% (inactive). For the same compound, the growth in the test with A498 renal is 81.1% (inactive) and 205% (inactive); in the test on CCRF-CEM leukemia it was 101% (inactive); in the test with MOLT-4 leukemia it was 102% (inactive) and 108% (inactive).
For `CCOC(=N)c1ccc(C(=N)OCC)cc1`, the growth with SK-MEL-2 melanoma was 103% (inactive); in the test with EKVX NSCLC, 90.2% (inactive); in the test on SN12C renal it was 98.4% (inactive); with UO-31 renal, 95.1% (inactive); in the test with ACHN renal, 102% (inactive); in the test on CAKI-1 renal, 99% (inactive). Further, the growth was 90.6% (inactive) in the test on A498 renal, 107% (inactive) with CCRF-CEM leukemia and 111% (inactive) with MOLT-4 leukemia.
Regarding `CCCCC/C(C)=N\NC(N)=S`, the growth in the test with SK-MEL-2 melanoma is 103% (inactive); in the test on EKVX NSCLC, 55.4% (inactive); in the test on SN12C renal, 84.4% (inactive); in the test on UO-31 renal, 61.8% (inactive); with ACHN renal, 92.6% (inactive); in the test on CAKI-1 renal it was 95.2% (inactive). Further, the figures for the growth in the test with A498 renal, in the test on CCRF-CEM leukemia and in the test on MOLT-4 leukemia were 84.7% (inactive), 41.1% (inactive) and 57.2% (inactive), respectively.
Regarding `Cc1cc2nc3ccc(=[N+](C)C)cc-3sc2cc1N`, the growth was -33.5% (active) and 20.3% (inactive) with SK-MEL-2 melanoma; 38.7% (inactive) and 24.3% (inactive) in the test with EKVX NSCLC; -65.9% (active) and -66.4% (active) in the test with SN12C renal; 8.95% (active) and 36.6% (inactive) in the test on UO-31 renal; -73.1% (active) and 9.45% (active) in the test with ACHN renal; 12% (inactive) and 27.6% (inactive) with CAKI-1 renal. For the same compound, the growth in the test with A498 renal is 74.9% (inactive) and 65.4% (inactive); in the test on CCRF-CEM leukemia it was -7.13% (active) and -12.1% (active); in the test with MOLT-4 leukemia, -10.7% (active) and -19.8% (active).
Regarding `COC(=O)c1nc(N)nc(C(=O)OC)c1C(=O)c1ccc(F)cc1`, the growth in the test with SK-MEL-2 melanoma is 105% (inactive); with EKVX NSCLC it was 104% (inactive); in the test on SN12C renal, 103% (inactive); with UO-31 renal, 92.4% (inactive); with ACHN renal, 116% (inactive); in the test with CAKI-1 renal it was 96.1% (inactive). Further, the values for the growth with A498 renal, with CCRF-CEM leukemia and in the test on MOLT-4 leukemia were 120% (inactive), 106% (inactive) and 156% (inactive), respectively.
For the compound `CCc1ccc(OC(=O)CCl)cc1`, the growth in the test with SK-MEL-2 melanoma is 99.9% (inactive); with EKVX NSCLC, 98.6% (inactive); in the test on SN12C renal, 106% (inactive); in the test with UO-31 renal it was 88.6% (inactive); in the test on ACHN renal, 102% (inactive); with CAKI-1 renal, 101% (inactive). The growth with A498 renal is 88.3% (inactive); in the test on CCRF-CEM leukemia, 104% (inactive).
